Assay results from PubChem BioAssay.
For some of these results: Measured potencies and affinities stand elsewhere. Calls of active or inactive are those of the source.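 How the source made its calls, unless noted: active means fluorescence ratio normalized to control raised more than 50% in primary screen plus both repeat runs; inactive means the rest.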

Legend:
[1] = tested on: TRPC4 beta (transient receptor potential cation channel C4), mouse; experiment: activators of mouse TRPC4 channel, confirmation, cell-based, Fluo4 calcium, HEK293 TRPC4beta/mu-opioid, duplicates, 10 µM (AID 2426); conditions: Fluo4 calcium fluorescence, at 10 µM; hits give high values
[2] = tested on: transient receptor potential cation channel C4 beta (TRPC4), mouse; experiment: activators of mouse TRPC4 channel, confirmation, cell-based, second round, Fluo4, HEK293 TRPC4beta/mu-opioid, 1 µM (AID 2461;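 active means primary screen active and over 50% activation in each of two duplicate runs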); conditions: Fluo4 calcium fluorescence, at 1 µM; hits give high values
[3] = tested on: TRPC4 (transient receptor potential cation channel C4 beta), mouse; experiment: positive allosteric modulators of mouse TRPC4, confirmation, cell-based, second round, Fluo-4, HEK293 TRPC4beta/mu-opioid, 1 µM (AID 2554;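 active means primary screen hit whose fluorescence ratio, in both repeats, exceeds the weak agonist control mean by 3 SD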); conditions: DAMGO EC20, Fluo-4 calcium flux, at 1 µM; hits give high values
[4] = tested on: TRPC4 beta (transient receptor potential cation channel C4), mouse; experiment: positive allosteric modulators of mouse TRPC4, confirmation, cell-based, Fluo-4, HEK293 TRPC4beta/mu-opioid (AID 2555;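 active means primary screen hit whose calcium fluorescence ratio, in both repeats, exceeds the weak agonist control mean by 3 SD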); conditions: DAMGO EC20, Fluo-4 calcium flux, at 10 µM; hits give high values
[5] = molecular target: Short transient receptor potential channel 4 (Mus musculus) (UniProt Q9QUQ5); experiment: inhibitors of mouse TRPC4 channel, confirmation, cell-based, Fluo4, HEK293 TRPC4beta/mu-opioid (AID 2636;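 active means calcium signal cut by more than 3 SD below the full-agonist control yet still positive, in both repeats and the earlier primary screen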); conditions: DAMGO, Fluo4 calcium flux, at 10 µM; hits give high values
Sequence of Short transient receptor potential channel 4 (Mus musculus) (Q9QUQ5 whole entry, looked up): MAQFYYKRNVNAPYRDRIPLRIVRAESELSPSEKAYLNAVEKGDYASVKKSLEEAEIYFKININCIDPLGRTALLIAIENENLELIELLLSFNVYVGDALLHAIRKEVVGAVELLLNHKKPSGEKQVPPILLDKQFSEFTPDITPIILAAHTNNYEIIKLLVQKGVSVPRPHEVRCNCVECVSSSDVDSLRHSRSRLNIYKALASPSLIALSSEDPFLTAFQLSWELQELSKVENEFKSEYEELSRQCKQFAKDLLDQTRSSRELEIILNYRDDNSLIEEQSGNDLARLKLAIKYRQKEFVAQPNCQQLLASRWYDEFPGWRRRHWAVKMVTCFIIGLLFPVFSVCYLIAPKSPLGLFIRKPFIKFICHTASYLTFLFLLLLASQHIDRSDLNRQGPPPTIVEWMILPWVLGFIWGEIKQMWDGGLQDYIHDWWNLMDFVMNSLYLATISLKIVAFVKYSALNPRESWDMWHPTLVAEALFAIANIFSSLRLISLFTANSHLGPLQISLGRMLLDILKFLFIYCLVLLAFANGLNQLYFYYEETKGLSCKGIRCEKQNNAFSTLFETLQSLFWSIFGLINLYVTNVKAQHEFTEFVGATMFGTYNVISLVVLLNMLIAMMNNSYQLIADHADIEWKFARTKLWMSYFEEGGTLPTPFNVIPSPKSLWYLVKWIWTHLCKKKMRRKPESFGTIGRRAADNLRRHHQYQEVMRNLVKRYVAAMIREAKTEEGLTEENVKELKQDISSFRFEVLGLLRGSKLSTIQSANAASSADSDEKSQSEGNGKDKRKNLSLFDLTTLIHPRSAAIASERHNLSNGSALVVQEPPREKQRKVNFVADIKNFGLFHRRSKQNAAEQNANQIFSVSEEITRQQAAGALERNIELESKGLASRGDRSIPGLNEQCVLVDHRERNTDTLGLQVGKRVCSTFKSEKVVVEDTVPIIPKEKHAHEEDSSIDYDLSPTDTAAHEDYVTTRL

[6] = molecular target: Short transient receptor potential channel 4 (Mus musculus) (UniProt Q9QUQ5); experiment: inhibitors of mouse TRPC4 channel, confirmation, cell-based, second round, Fluo4, HEK293 TRPC4beta/mu-opioid, 1 µM (AID 2637;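 active means calcium signal ratio cut to more than 3 SD under the fully stimulated control mean yet still positive, in both repeats and the primary screen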); conditions: Fluo4 calcium flux, DAMGO, at 1 µM; hits give high values
[7] = molecular target: Short transient receptor potential channel 4 (Mus musculus) (UniProt Q9QUQ5); experiment: mouse TRPC4 channel activators, dose response, cell-based, HEK293 TRPC4/mu-opioid, Fluo-4 calcium (AID 434937;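 active means primary screen activator hit with a dose response curve and TRPC4 channel activation at any tested dose; inactive means no activation, no dose response, or not a primary hit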)
[8] = molecular target: Short transient receptor potential channel 4 (Mus musculus) (UniProt Q9QUQ5); experiment: TRPC4 positive allosteric modulators, dose response, cell-based, HEK293 TRPC4/mu-opioid, Fluo-4 calcium, EC20 DAMGO (AID 434941;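 active means earlier screen potentiator hit that boosts the TRPC4 ion channel at some dose, with a dose response; inactive means no potentiation, no dose response, or not a prior hit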;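 further: calcium entry triggered by an EC20 dose of DAMGO at the co-expressed mu-opioid receptor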)
[9] = molecular target: Short transient receptor potential channel 4 (Mus musculus) (UniProt Q9QUQ5); experiment: mouse TRPC4 channel inhibitors, dose response, cell-based, HEK293 TRPC4/mu-opioid, Fluo-4 calcium (AID 434942;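 active means primary screen inhibitor hit that blocks the TRPC4 channel at some tested dose, yielding a dose curve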)
[10] = molecular target: Short transient receptor potential channel 6 (Mus musculus) (UniProt Q61143); experiment: inhibition of mouse TRPC6 channel, confirmation, selectivity assay for TRPC4 inhibitor project, cell-based, HEK293, membrane potential dye, duplicate (AID 434948;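 active means active in primary screen and both duplicates, each dropping signal beyond three positive-control SD with fluorescence still positive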); conditions: HEK293 TRPC6, membrane potential dye fluorescence, at 10 µM, stimulated with maximal-effect acetylcholine; hits give high values
Sequence of Short transient receptor potential channel 6 (Mus musculus) (Q61143 whole entry, looked up): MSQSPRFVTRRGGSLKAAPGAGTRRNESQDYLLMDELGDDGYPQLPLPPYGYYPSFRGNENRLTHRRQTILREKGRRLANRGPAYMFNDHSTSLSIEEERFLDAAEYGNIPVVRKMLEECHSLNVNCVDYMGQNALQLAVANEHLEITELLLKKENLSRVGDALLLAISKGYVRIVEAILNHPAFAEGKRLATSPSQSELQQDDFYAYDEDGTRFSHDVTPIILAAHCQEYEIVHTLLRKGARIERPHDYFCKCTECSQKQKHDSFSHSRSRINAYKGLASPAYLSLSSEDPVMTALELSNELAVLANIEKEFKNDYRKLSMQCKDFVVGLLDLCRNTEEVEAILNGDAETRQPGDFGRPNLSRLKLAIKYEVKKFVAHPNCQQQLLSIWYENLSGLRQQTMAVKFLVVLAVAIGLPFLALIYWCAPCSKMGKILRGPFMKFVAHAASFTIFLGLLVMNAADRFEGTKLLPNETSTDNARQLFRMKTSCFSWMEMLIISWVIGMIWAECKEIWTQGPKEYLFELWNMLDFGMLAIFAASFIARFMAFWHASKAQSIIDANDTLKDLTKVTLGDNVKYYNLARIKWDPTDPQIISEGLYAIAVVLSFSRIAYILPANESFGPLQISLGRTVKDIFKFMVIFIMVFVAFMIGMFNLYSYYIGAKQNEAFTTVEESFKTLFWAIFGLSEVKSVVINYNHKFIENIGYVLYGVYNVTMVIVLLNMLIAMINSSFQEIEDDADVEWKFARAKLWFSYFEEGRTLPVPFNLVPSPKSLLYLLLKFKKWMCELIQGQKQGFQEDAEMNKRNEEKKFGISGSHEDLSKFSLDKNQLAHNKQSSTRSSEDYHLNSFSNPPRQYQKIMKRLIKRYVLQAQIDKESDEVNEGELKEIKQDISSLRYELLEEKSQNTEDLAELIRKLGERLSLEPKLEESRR

[11] = molecular target: Short transient receptor potential channel 6 (Mus musculus) (UniProt Q61143); experiment: activation of mouse TRPC6 channel, confirmation, selectivity assay for TRPC4 activator project, cell-based, HEK293, membrane potential dye, duplicate (AID 434950;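 active means membrane potential signal rise above negative control mean plus 3 SD in both duplicates, also active in the earlier TRPC4 screen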); conditions: HEK293 TRPC6, membrane potential fluorescence, at 10 µM; hits give high values
[12] = molecular target: Short transient receptor potential channel 6 (Mus musculus) (UniProt Q61143); experiment: TRPC6 potentiation by TRPC4 potentiator hits, confirmation, selectivity assay for TRPC4 potentiator project, HEK293 cells, membrane potential dye, duplicate (AID 434952;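 active means compound raising the membrane signal above positive-control mean plus 3 SD in both repeats, and a primary screen hit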); conditions: HEK293 TRPC6, membrane potential dye fluorescence, at 10 µM, maximal acetylcholine added after compound; hits give high values
[13] = molecular target: Short transient receptor potential channel 4 (Mus musculus) (UniProt Q9QUQ5); experiment: calcium flux activators in TRPC4/5HT1a cells, counter-screen for TRPC4 activator project, cell-based, second counter screen, HEK293 TRPC4/5HT1a, Fluo-4 (AID 434977;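 active means calcium signal rise above buffer-control mean plus 5 SD in both duplicates, and also a hit in the primary screen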); conditions: Fluo-4 calcium flux, at 10 µM; hits give high values
[14] = calcium flux inhibitors in TRPC4/5HT1a cells, confirmation, counter-screen for TRPC4 inhibitor project, cell-based, second counter screen, HEK293 TRPC4/5HT1a, Fluo-4 (AID 434978;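 active means primary screen active whose calcium signal fell more than 3 SD beyond the full-serotonin control mean in both duplicate plates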;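 on outcome: serotonin given first at submaximal then at maximal dose after compound preincubation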); conditions: Fluo-4 calcium flux, at 10 µM, serotonin added to trigger calcium flux; hits give high values
[15] = tested on: TRPC4 (mouse), co-expressed with 5HT1a in HEK293; experiment: calcium flux potentiators in TRPC4/5HT1a cells, confirmation, counter-screen for TRPC4 potentiator project, cell-based, second counter screen, HEK293 TRPC4/5HT1a, Fluo-4 (AID 434979;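 active means signal rise over 3 SD above mean of control wells given weak agonist, in both repeats and first screen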); conditions: Fluo-4 calcium flux, at 10 µM, serotonin added at its EC20 dose; hits give high values
[16] = calcium flux activation in mu-opioid HEK293 cells, confirmation, counter-screen for TRPC4 activator project, cell-based, HEK293 mu-opioid receptor line (AID 449723;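 active means hit in primary screen, with calcium signal over 5 SD above buffer well mean in both duplicates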;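 further: counter screen cells carry the mu-opioid receptor alone and lack TRPC4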); conditions: Fluo-4 calcium fluorescence, at 10 µM; hits give high values
[17] = calcium flux enhancement in mu-opioid HEK293 cells, confirmation, counter-screen for TRPC4 allosteric potentiator project, cell-based, HEK293 mu-opioid receptor line (AID 449724;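 active means calcium signal rise more than 3 SD above the low-dose agonist control mean, in both duplicate plates and the primary screen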); conditions: Fluo-4 calcium flux, at 10 µM, compound added before EC20 DAMGO stimulus; hits give high values

CCCn1c(N2CCN(S(=O)(=O)Cc3ccccc3)CC2)nc2ccccc21
inactive: outcome [1] | outcome [2] | outcome [3] | outcome [5] | outcome [6] | outcome [7] | outcome [8] | outcome [9] | outcome [10] | outcome [11] | outcome [12] | outcome [13] | outcome [14] | outcome [16] | outcome [17]
active: potentiation [4] 11% | potentiation [15] 22.3%

O=C(CN1CCCC1)N1c2ccccc2Sc2ccc(C(F)(F)F)cc21
inactive: outcome [1] | outcome [2] | outcome [3] | outcome [4] | outcome [5] | outcome [6] | outcome [7] | outcome [8] | outcome [9] | outcome [10] | outcome [11] | outcome [12] | outcome [13] | outcome [14] | outcome [15] | outcome [16] | outcome [17]

CCNc1nc(NC(C)(C)C)nc(N2CCCC2)n1
active: inhibition [5] 77% | inhibition [14] 41.2%
inactive: outcome [1] | outcome [2] | outcome [3] | outcome [4] | outcome [6] | outcome [7] | outcome [8] | outcome [9] | outcome [10] | outcome [11] | outcome [12] | outcome [13] | outcome [15] | outcome [16] | outcome [17]

COC(=O)c1cc(N2CCN(C)CC2)nc2ccccc12
inactive: outcome [1] | outcome [2] | outcome [3] | outcome [4] | outcome [5] | outcome [6] | outcome [7] | outcome [8] | outcome [9] | outcome [10] | outcome [11] | outcome [12] | outcome [13] | outcome [14] | outcome [15] | outcome [16] | outcome [17]

COc1ccccc1NC(=O)CSc1n[nH]c(-c2ccccn2)n1
inactive: outcome [1] | outcome [2] | outcome [3] | outcome [4] | outcome [5] | outcome [6] | outcome [7] | outcome [8] | outcome [9] | outcome [10] | outcome [11] | outcome [12] | outcome [13] | outcome [14] | outcome [15] | outcome [16] | outcome [17]

O=[N+]([O-])c1c(Nc2cccc(O)c2)cc(Cl)c2nonc12
inactive: outcome [1] | outcome [2] | outcome [3] | outcome [4] | outcome [5] | outcome [6] | outcome [7] | outcome [8] | outcome [9] | outcome [10] | outcome [11] | outcome [12] | outcome [13] | outcome [14] | outcome [15] | outcome [16] | outcome [17]

CN1CCN(CCCNC(=O)CN2C(=O)COc3ccccc32)CC1
inactive: outcome [1] | outcome [2] | outcome [3] | outcome [4] | outcome [6] | outcome [7] | outcome [8] | outcome [9] | outcome [10] | outcome [11] | outcome [12] | outcome [13] | outcome [14] | outcome [15] | outcome [16] | outcome [17]
active: inhibition [5] 77%

CC(C)c1cccc(OCCCCN(C)C)c1
inactive: outcome [1] | outcome [2] | outcome [5] | outcome [6] | outcome [7] | outcome [8] | outcome [9] | outcome [10] | outcome [11] | outcome [12] | outcome [13] | outcome [14] | outcome [16] | outcome [17]
active: potentiation [3] 9% | potentiation [4] 20% | potentiation [15] 16.2%
